{"source": "PubChem BioAssay (NCATS)", "note": "Several values for one entry are separate records, joined by “and”; a condition that tells them apart may be missing. Identical values can stand only once. Records with an inconclusive call do not appear. Activity calls are given as the source filed them. Unless noted, calls come from the whole dose curve."}
{"molecular_target": "Peroxisome proliferator-activated receptor delta (Homo sapiens) (UniProt Q03181)", "sequence (Q03181 whole entry, looked up)": "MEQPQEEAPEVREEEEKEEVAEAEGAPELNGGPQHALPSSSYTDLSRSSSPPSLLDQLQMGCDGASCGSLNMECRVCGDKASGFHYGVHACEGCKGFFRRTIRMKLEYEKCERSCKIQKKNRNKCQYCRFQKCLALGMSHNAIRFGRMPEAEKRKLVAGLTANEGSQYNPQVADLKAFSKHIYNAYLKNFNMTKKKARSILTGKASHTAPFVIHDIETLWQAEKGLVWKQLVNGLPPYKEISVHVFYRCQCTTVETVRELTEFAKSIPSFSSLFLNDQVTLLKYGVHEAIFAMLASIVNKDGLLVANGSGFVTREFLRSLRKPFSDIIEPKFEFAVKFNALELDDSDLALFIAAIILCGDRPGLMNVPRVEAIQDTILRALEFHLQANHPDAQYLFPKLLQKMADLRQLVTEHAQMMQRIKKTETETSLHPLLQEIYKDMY", "assay": "qHTS assay for small molecule agonists of peroxisome proliferator-activated receptor delta signaling (AID 588534);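 note: 0% = DMSO basal wells and 100% = positive control agonist at 10 µM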", "settings": "HEK293T PPARdelta-UAS-bla, beta-lactamase ratio, 18 h; series mostly up to 76.7 µM; activation: at the top concentration", "outline": "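Titration series tested in agonist mode on beta-lactamase reporter cells; 18 hrs at 37 C after a 5 hr pre-incubation. Readout: CCF4 fluorescence, 2 hrs RT. Hill equation gives EC50 and maximal response.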"}
{"smiles": "C=C[C@@]1(C)CC(=O)[C@]2(O)[C@@]3(C)[C@@H](O)CCC(C)(C)[C@@H]3[C@H](O)[C@H](OC(C)=O)[C@@]2(C)O1", "activation": "1.54% (inactive)"}
{"smiles": "COCC(=O)N(c1c(C)cccc1C)C(C)C(=O)OC", "note": "(stereo not drawn)", "activation": "-2.94% (inactive)"}
{"smiles": "CC(=O)OC/C=C(C)/C=C/C=C(C)/C=C/C1=C(C)CCCC1(C)C", "activation": "-10.3% (inactive)"}
{"smiles": "NS(=O)(=O)c1cc(C(=O)O)c(NCc2ccco2)cc1Cl", "outcome": "inactive"}
{"smiles": "Nc1ccc(N=Nc2ccccc2)c(N)n1", "outcome": "inactive"}
{"smiles": "CCCCCCCCC(=O)NCc1ccc(O)c(OC)c1", "activation": "1.23% (inactive)"}
{"smiles": "Oc1c(Br)cc(Br)cc1Br", "outcome": "inactive"}
{"smiles": "COP(=S)(OC)Oc1ccc(Sc2ccc(OP(=S)(OC)OC)cc2)cc1", "activation": "-5.06% (inactive)"}
{"smiles": "Oc1ccc(Cl)cc1Cc1cc(Cl)ccc1O", "outcome": "inactive"}
{"smiles": "C[C@]12CCC(=O)C=C1CC[C@@H]1[C@@H]2C(=O)C[C@@]2(C)[C@H]1CC[C@]2(O)C(=O)CO", "activation": "-4.89% (inactive)"}
{"smiles": "CCOc1ccccc1C(N)=O", "activation": "6.61% (inactive)"}
{"smiles": "CC[n+]1c(-c2ccccc2)c2cc(N)ccc2c2ccc(N)cc21", "activation": "8.92% (inactive)"}
{"system": "not listed separately", "assay": "qHTS assay for small molecule antagonists of peroxisome proliferator-activated receptor delta signaling (AID 588535; active = well fitted inhibition curve with a large enough effect in the signal ratio, with a control signal flat, not every such curve was filed as active; the % refers to the signal ratio; note: potency is the fitted concentration of half-maximal effect;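 for max response: cells co-treated with a PPAR-delta agonist as stimulator during compound exposure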)", "settings": "HEK293T PPARd-UAS-bla, beta-lactamase FRET ratio, 18 h; 460 nm channel", "outline": "(§1)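 Beta-lactamase reporter read-out (405 nm excitation, 460/530 nm emission) after CCF4 loading for 2 hrs at RT. HEK293T PPAR-delta-UAS-bla cells, 2% charcoal/dextran FBS, compounds for 18 hrs at 37 C. Hill fit gave IC50 and efficacy.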"}
{"smiles": "COP(=O)(OC)OC=C(Cl)Cl", "max response": "3.66% and 4.74% and -42.4%"}
{"smiles": "CNC(=O)Oc1cccc2ccccc12", "max response": "25.4%"}
{"smiles": "C[C@@H]1C[C@@H]([C@H](O)CC2CC(=O)NC(=O)C2)C(=O)[C@@H](C)C1", "max response": "-115% and -59.6%"}
{"smiles": "COCC(=O)N(c1c(C)cccc1C)C(C)C(=O)OC", "note": "(stereo not drawn)", "max response": "-19%"}
{"smiles": "CCCCCCCCC(=O)NCc1ccc(O)c(OC)c1", "max response": "11.4%"}
{"smiles": "Oc1c(Br)cc(Br)cc1Br", "max response": "18.5%"}
{"smiles": "COP(=S)(OC)Oc1ccc(Sc2ccc(OP(=S)(OC)OC)cc2)cc1", "max response": "-0.163%"}
{"smiles": "CC[n+]1c(-c2ccccc2)c2cc(N)ccc2c2ccc(N)cc21", "max response": "-102%"}
{"molecular_target": "Peroxisome proliferator-activated receptor delta (Homo sapiens) (UniProt Q03181)", "assay": "qHTS assay for small molecule antagonists of peroxisome proliferator-activated receptor delta signaling (AID 588535); note: potency is the fitted concentration of half-maximal effect;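 for max response: cells co-treated with a PPAR-delta agonist as stimulator during compound exposure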", "settings": "HEK293T PPARd-UAS-bla, beta-lactamase FRET ratio, 18 h; series mostly up to 76.7 µM; activity change, negative = inhibition: at the top concentration", "outline": "as §1"}
{"smiles": "COP(=O)(OC)OC=C(Cl)Cl", "Potency": "inactive"}
{"smiles": "CNC(=O)Oc1cccc2ccccc12", "activity change, negative = inhibition": "-6.3% (inactive)"}
{"smiles": "C[C@@H]1C[C@@H]([C@H](O)CC2CC(=O)NC(=O)C2)C(=O)[C@@H](C)C1", "Potency": "316 nM (active) and 199 nM (active)"}
{"smiles": "COCC(=O)N(c1c(C)cccc1C)C(C)C(=O)OC", "note": "(stereo not drawn)", "activity change, negative = inhibition": "-26.6% (inactive)"}
{"smiles": "CCCCCCCCC(=O)NCc1ccc(O)c(OC)c1", "activity change, negative = inhibition": "14.6% (inactive)"}
{"smiles": "Oc1c(Br)cc(Br)cc1Br", "activity change, negative = inhibition": "26% (inactive)"}
{"smiles": "COP(=S)(OC)Oc1ccc(Sc2ccc(OP(=S)(OC)OC)cc2)cc1", "activity change, negative = inhibition": "-1.12% (inactive)"}
{"smiles": "CC[n+]1c(-c2ccccc2)c2cc(N)ccc2c2ccc(N)cc21", "Potency": "31.6 µM (active)"}
{"molecular_target": "Peroxisome proliferator-activated receptor gamma (Homo sapiens) (UniProt P37231)", "sequence (P37231 whole entry, looked up)": "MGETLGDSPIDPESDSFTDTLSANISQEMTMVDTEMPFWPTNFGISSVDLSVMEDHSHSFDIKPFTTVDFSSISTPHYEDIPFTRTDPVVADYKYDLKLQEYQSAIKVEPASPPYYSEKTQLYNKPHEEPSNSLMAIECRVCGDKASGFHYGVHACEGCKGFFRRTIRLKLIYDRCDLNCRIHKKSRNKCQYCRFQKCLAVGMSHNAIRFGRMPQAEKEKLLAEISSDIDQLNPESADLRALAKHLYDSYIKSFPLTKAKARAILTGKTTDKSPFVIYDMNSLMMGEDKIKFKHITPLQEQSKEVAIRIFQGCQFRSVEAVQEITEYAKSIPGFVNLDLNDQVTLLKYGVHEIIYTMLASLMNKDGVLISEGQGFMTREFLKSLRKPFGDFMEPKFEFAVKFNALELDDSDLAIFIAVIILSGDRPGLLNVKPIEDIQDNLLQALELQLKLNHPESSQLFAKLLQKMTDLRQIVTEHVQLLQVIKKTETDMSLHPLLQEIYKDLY", "assay": "qHTS assay for small molecule agonists of peroxisome proliferator-activated receptor gamma signaling (AID 588536; active = well fitted curve in the direction sought with a large enough effect in the signal ratio, with a control signal flat, not every such curve was filed as active; the % refers to the signal ratio)", "settings": "HEK293 PPARg-UAS-bla, beta-lactamase ratio, 16 h, percent of rosiglitazone response, DMSO as zero; series mostly up to 76.7 µM; activation: at the top concentration", "outline": "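Using GeneBLAzer HEK293 cells, response was quantified by CCF4 fluorescence and normalized between basal DMSO (0%) and rosiglitazone 2 uM (100%); curves yielded half-maximal stimulation concentration and efficacy.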"}
{"smiles": "COP(=O)(OC)OC=C(Cl)Cl", "activation": "-2.25% (inactive)"}
{"smiles": "C[C@@H]1C[C@@H]([C@H](O)CC2CC(=O)NC(=O)C2)C(=O)[C@@H](C)C1", "outcome": "inactive"}
{"smiles": "COCC(=O)N(c1c(C)cccc1C)C(C)C(=O)OC", "note": "(stereo not drawn)", "activation": "6.21% (inactive)"}
{"smiles": "CCCCCCCCC(=O)NCc1ccc(O)c(OC)c1", "activation": "-4.39% (inactive)"}
{"smiles": "Oc1c(Br)cc(Br)cc1Br", "outcome": "inactive"}
{"smiles": "COP(=S)(OC)Oc1ccc(Sc2ccc(OP(=S)(OC)OC)cc2)cc1", "activation": "-9.38% (inactive)"}
{"molecular_target": "Peroxisome proliferator-activated receptor gamma (Homo sapiens) (UniProt P37231)", "assay": "qHTS assay for small molecule antagonists of peroxisome proliferator-activated receptor gamma signaling (AID 588537; active = well fitted inhibition curve with a large enough effect in the signal ratio, with a control signal flat, not every such curve was filed as active; the % refers to the signal ratio; note: potency is the fitted concentration of half-maximal effect;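 for activity, negative = inhibition: reporter cells co-stimulated with 50 nM rosiglitazone agonist during compound treatment; % of control where 0% means no effect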)", "settings": "HEK293 PPARg-UAS-bla, beta-lactamase ratio, antagonist mode; series mostly up to 76.8 µM; activity, negative = inhibition: at the top concentration", "outline": "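Read-out: CCF4 fluorescence (ex 405, em 460/530 nm) after 2 h at RT. Cells were HEK293 carrying a UAS-bla reporter and treated 16 h at 37 C with compound plus rosiglitazone (50 nM final). Normalized to rosiglitazone and DMSO.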"}
{"smiles": "COCC(=O)N(c1c(C)cccc1C)C(C)C(=O)OC", "note": "(stereo not drawn)", "activity, negative = inhibition": "9.69% (inactive)"}
{"smiles": "Oc1c(Br)cc(Br)cc1Br", "activity, negative = inhibition": "-14.1% (inactive)"}
{"smiles": "Oc1ccc(Cl)cc1Cc1cc(Cl)ccc1O", "Potency": "35.5 µM (active)"}
{"molecular_target": "Vitamin D3 receptor (Homo sapiens) (UniProt P11473)", "sequence (P11473 whole entry, looked up)": "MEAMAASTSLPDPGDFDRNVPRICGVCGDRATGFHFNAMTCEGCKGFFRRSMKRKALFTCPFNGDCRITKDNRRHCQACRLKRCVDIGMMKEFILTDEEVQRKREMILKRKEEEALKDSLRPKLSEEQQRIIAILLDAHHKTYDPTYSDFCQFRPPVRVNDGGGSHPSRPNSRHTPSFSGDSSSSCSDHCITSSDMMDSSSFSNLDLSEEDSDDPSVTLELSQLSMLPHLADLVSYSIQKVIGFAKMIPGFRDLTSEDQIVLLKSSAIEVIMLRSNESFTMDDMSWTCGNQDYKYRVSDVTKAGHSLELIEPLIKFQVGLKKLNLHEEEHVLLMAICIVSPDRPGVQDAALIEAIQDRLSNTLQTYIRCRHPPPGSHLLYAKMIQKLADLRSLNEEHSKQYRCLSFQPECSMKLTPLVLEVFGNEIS", "assay": "qHTS assay for small molecule antagonists of vitamin D receptor signaling (AID 588541);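 note: receptor activated by calcitriol during compound treatment; % is set by controls: 0 for no effect and ±100 for the full control effect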", "settings": "HEK293T VDR-UAS-bla, beta-lactamase ratio, antagonist mode; series mostly up to 76.7 µM; activity change, negative = inhibition: at the top concentration", "outline": "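VDR-UAS-bla HEK293T cells in 2% charcoal-stripped FBS were stimulated with 1-alpha,25-dihydroxyvitamin D3 (3 nM final) plus compound for 16 h at 37 C. The beta-lactamase CCF4 readout was normalized to 50 nM agonist and DMSO, and Hill fits gave IC50.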"}
{"smiles": "CCCCCCCCCCCC[N+](C)(C)CCOc1ccccc1", "activity change, negative = inhibition": "-14% (inactive)"}
{"smiles": "CNC(=O)Oc1cccc2ccccc12", "outcome": "inactive"}
{"smiles": "COCC(=O)N(c1c(C)cccc1C)C(C)C(=O)OC", "note": "(stereo not drawn)", "activity change, negative = inhibition": "-0.408% (inactive)"}
{"smiles": "CCCCCCCCC(=O)NCc1ccc(O)c(OC)c1", "activity change, negative = inhibition": "2.84% (inactive)"}
{"smiles": "COP(=S)(OC)Oc1ccc(Sc2ccc(OP(=S)(OC)OC)cc2)cc1", "activity change, negative = inhibition": "-8.78% (inactive)"}
{"molecular_target": "Vitamin D3 receptor (Homo sapiens) (UniProt P11473)", "assay": "qHTS assay for small molecule agonists of vitamin D receptor signaling (AID 588543)", "settings": "HEK293T VDR-UAS-bla, beta-lactamase ratio, 16 h; series mostly up to 76.8 µM; activation: at the top concentration", "outline": "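VDR-UAS-bla HEK293T cells, 2000/well, 2% charcoal-stripped FBS; compound titration 16 h at 37 C; CCF4 beta-lactamase ratio read. Normalized to 50 nM 1-alpha,25-dihydroxyvitamin D3 (100%) and DMSO; Hill fit gives EC50, efficacy.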"}
{"smiles": "CCCCCCCCCCCC[N+](C)(C)CCOc1ccccc1", "activation": "-2.95% (inactive)"}
{"smiles": "CNC(=O)Oc1cccc2ccccc12", "outcome": "inactive"}
{"smiles": "COCC(=O)N(c1c(C)cccc1C)C(C)C(=O)OC", "note": "(stereo not drawn)", "activation": "-1.38% (inactive)"}
{"smiles": "CCCCCCCCC(=O)NCc1ccc(O)c(OC)c1", "activation": "-4.15% (inactive)"}
{"smiles": "CC[n+]1c(-c2ccccc2)c2cc(N)ccc2c2ccc(N)cc21", "activation": "13.6% (inactive)"}
{"system": "not listed separately", "assay": "qHTS assay for small molecule agonists of retinoid X receptor alpha signaling (AID 588544)", "settings": "HEK293T RXRa-UAS-bla, beta-lactamase reporter, 18 h; 530 nm emission"}
{"smiles": "COP(=O)(OC)OC=C(Cl)Cl", "max response": "-12.2% and -24.6% and -4.24%"}
{"smiles": "CNC(=O)Oc1cccc2ccccc12", "max response": "-5.93% and -0.426%"}
{"smiles": "C[C@@H]1C[C@@H]([C@H](O)CC2CC(=O)NC(=O)C2)C(=O)[C@@H](C)C1", "max response": "-10.1%"}
{"smiles": "COCC(=O)N(c1c(C)cccc1C)C(C)C(=O)OC", "note": "(stereo not drawn)", "max response": "3.24%"}
{"smiles": "CCCCCCCCC(=O)NCc1ccc(O)c(OC)c1", "max response": "2.94%"}
{"smiles": "Oc1c(Br)cc(Br)cc1Br", "max response": "-20.6%"}
